Compounds with a hit are over-represented: about 6.2% of the library has one in this group of screens.
KB-V1 cytotox = qHTS assay for MDR1-selective chemotherapeutics: Primary screen using the drug-selected MDR subline cells KB-V1 | KB-V1 MDR cells viability, CellTiter-Glo, 72 h | Potency, µM (doses to about 46.1 µM), most hits filed as cytotoxic | hit rate 3.4% among 400,000 | AID 1347076, 2019; further: on the % scale 0 is the no-effect control and ±100 the full control effect; nearly all actives have a fitted effect of over 60% in size
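Following 72 h at 37 degrees C with compound, KB-V1 cell viability was read by CellTiter-Glo luminescence, medium being phenol-red-free DMEM plus 10% FBS; concentration-response parameters came from normalized, curve-fitted qHTS data.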
KB-3-1 tox = qHTS assay for MDR1-selective chemotherapeutics: Primary screen using the parental adenocarcinoma cell KB-3-1; hit rate 1.4% among 400,000; KB-3-1 viability, CellTiter-Glo ATP luminescence, 72 h; Potency, µM (doses to about 46.1 µM), hits mostly cytotoxic; further: on the % scale 0 is the no-effect control and ±100 the full control effect; nearly all actives have a fitted effect of over 60% in size
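Multi-concentration cytotoxicity screen in KB-3-1 cells grown in DMEM lacking phenol red with 10% FBS. After 72 h at 37 °C with compound, ATP-dependent luminescence was recorded.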
ATXN2 expr inh = Primary qHTS for Inhibitors of ATXN expression. HEK-293 ATXN2-luciferase reporter, luminescence, 24 h. Potency, µM (series often up to 57 µM), without a hit: top-dose activity change, negative = inhibition, usual class: inhibitors. hit rate 0.72% among 360,000. AID 1745845, 2022; further: on the % scale 0 is the no-effect control and ±100 the full control effect; nearly all actives have a fitted effect of over 55% in size
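qHTS (up to 57 uM final) was run with 24 h compound exposure of reporter cells at 37 °C. Each well was multiplexed: SteadyGlo luminescence measured ATXN2-luciferase expression after a fluorogenic Gly-Phe-AFC viability readout (25 uM final).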
HT1080NT lethal = qHTS for induction of synthetic lethality in tumor cells producing 2HG: qHTS for the HT-1080-NT fibrosarcoma cell line; hit rate 1.6% among 360,000; AID 686970, 2013; Potency, µM (series often up to 46.1 µM), without a hit: top-dose activity, negative = less viability, actives largely listed as cytotoxic; HT-1080-NT fibrosarcoma viability, CellTiter-Glo ATP luminescence, 48 h;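 further: NT is the 2HG producing partner of a matched IDH1 knockdown line; 0% = DMSO-treated cells and -100% = media-only wells without cells; nearly all actives have a fitted effect of over 55% in size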
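Compounds were tested in concentration-response format on HT-1080-NT cells for 48 hours at 37 degrees C. Cell viability came from CellTiter-Glo luminescence; curves were classified by r2, response magnitude and activity.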
HT1080 IDH1KD tx = qHTS for induction of synthetic lethality in tumor cells producing 2HG: qHTS for the HT-1080-IDH1KD cell line. Potency, µM (series often up to 46.1 µM), inactives show top-dose activity, negative = toxicity, usual class: cytotoxic. HT-1080 IDH1 knockdown viability, ATP luminescence, 48 h. AID 686971, 2013. hit rate 2% among 360,000;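 further: 0% = DMSO wells and -100% = cell-free medium wells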
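After a 2 h attachment period, IDH1KD HT-1080 cells took pin-transferred compound for 48 h at 37 °C; ATP-based luminescence after 10 min room-temperature reagent incubation reported viability.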
ATXN viability = Viability Counterscreen for Primary qHTS for Inhibitors of ATXN expression | S2 cells (HEK-293 line with an ATXN2-luciferase reporter) viability, CellTiter-Fluor protease fluorescence, 24 h | Potency, µM (highest dose often 56.7 µM), usual class: cytotoxic | hit rate 0.49% among 400,000 | AID 651635, 2014; further: nearly all actives have a fitted effect of over 40% in size
Numbers without * were called inactive; i = inactive; ? = inconclusive; . = no result given; ! = repeats disagree. The call rests on the fitted dose curve; in most records, active means well fitted curve in the direction sought with a large enough effect; inconclusive means small, poorly fitted or top-dose-only effect, or another doubt; inactive means no such curve, though single readings can be large; an effect the other way counts as inactive or inconclusive. Potency means the concentration at half of the fitted maximal effect.

SMILES	KB-V1 cytotox	KB-3-1 tox	ATXN2 expr inh	HT1080NT lethal	HT1080 IDH1KD tx	ATXN viability
CN(C)c1ccc(C(=O)N/N=C/C23CC[C@@H](O)CC2(O)CC[C@@H]2[C@@H]3CCC3(C)C(C4=CC(=O)OC4)CCC23O)cc1 (stereo not given in full)	?	6.5µM*	.	?	10µM*	?
CN(C)C(=O)Oc1cccc(-c2cn3cc(Cl)ccc3n2)c1	13µM*	i	61%	8%	-1%	?
CC(=O)OC[C@]12CCC(C)=C[C@H]1O[C@@H]1[C@H](O)[C@@H](OC(C)=O)[C@@]2(C)[C@]12CO2	?	?	-71%	?	0.21µM*	i
CCn1nc(-c2cccs2)nc2c(=O)n(C)c(=O)nc1-2	?	?	6%	3.3µM*	2.6µM*	i
Cc1nc2cc(C(F)(F)F)ccc2n1C1CCN(Cc2nnnn2CCc2ccccc2)CC1	?	?	-25%	18µM*	?	i
Cc1ccc(-c2nnc(Nc3ccc(O)cc3)c3ccccc23)cc1S(=O)(=O)N1CCOCC1	i	?	?	.	.	?
O=C(O)C(=O)c1cn(Cc2ccccc2)c2ccc(-c3ccc(OC(F)(F)F)cc3)cc12	.	.	-7%	.	.	.
Cc1nn(C)cc1/C=C1/CC2C3CC=C4CC(O)CCC4(C)C3CCC2(C)C1=O (stereo not given)	18µM*	i	-6%	-9%	-1%	i
COc1ccc2c(c1)[nH]c1c(C)nccc12	23µM*!	?	3%	0%	-7%	i
O=P(O)(O)CN1CCNCCN(CP(=O)(O)O)CCNCC1	?	?	?	3%	15µM*	?
CCCCCn1c(N)c(C(=O)NCc2cccs2)c2nc3ccccc3nc21	13µM*	?	-17%	?	?	i
CC(=O)OC1(C)CC(C)C(=O)C(C(O)CC2CC(=O)NC(=O)C2)C1 (stereo not given)	?	?	0.03µM*	1.6µM*	0.13µM*	?
Oc1cc(Cl)ccc1Oc1ccc(Cl)cc1Cl	i	i	40µM*!	?	-28%	40µM*!
C=CCn1c(O)c(N=Nc2c(C)n(C)n(-c3ccccc3)c2=O)c(=O)[nH]c1=S	3.3µM*	?	?	-7%	-14%	?
COc1cccc(CNCCc2c[nH]c3ccccc23)c1	i	i	?	-9%	-4%	i
CCC(=O)c1ccc(OC(=O)N(C)c2ccccc2)cc1	i	i	5%	16%	20%	i
O=C(c1ccc(CS(=O)(=O)c2ccc(Br)cc2)o1)N1CCC2(CC1)OCCO2	i	i	-1%	-4%	-2%	i
C[C@@H]1CN([C@@H](C)CO)C(=O)CCCn2nncc2CO[C@@H]1CN(C)C(=O)Nc1ccc(N2CCCCC2)cc1	i	i	11%	-6%	3%	i
CCOC(=O)c1sc(/N=C/c2c(O)n(-c3ccccc3)c(=O)[nH]c2=O)c(C#N)c1C	12µM*	?	6%	19%	9%	?
Cc1nc2nc(SCC(=O)N3CCC4(CC3)OCCO4)nn2c(C)c1Cc1ccccc1	26µM*	?	1%	4%	2%	i
COC(=O)C1=C(c2cc3ccccc3o2)C[C@@H]2CC[C@H]1N2C(=O)N1CCCCC1	?	5.8µM*	-30%	?	10µM*	?
Cc1cccc(Cn2cccc(C(=O)Nc3nnc(C)s3)c2=O)c1	i	i	-5%	.	.	i
C[C@H]1CNC(=O)c2c(C(=O)N3CCN(C(=O)OC(C)(C)C)CC3)ncn21	i	i	?	-8%	-11%	?
CC(N)Cc1ccc2c(c1)OCO2 (stereo not given)	.	.	.	.	.	i
Cc1cc(NC(=O)c2cccn(Cc3cccc([N+](=O)[O-])c3)c2=O)no1	i	i	2%	.	.	i
SMILES	KB-V1 cytotox	KB-3-1 tox	ATXN2 expr inh	HT1080NT lethal	HT1080 IDH1KD tx	ATXN viability
CCC(CC)COC(=O)C(C#N)c1nc2ccccc2nc1N1CCN(CC)CC1 (stereo not given)	?	?	?	?	?	28µM*
CC(=O)NCC(N)C(=O)c1ccc(C)cc1 (stereo not given)	.	.	.	-2%	-2%	.
c1cc2c(cc1NC1=NCCO1)CCCC2	?	15µM*	7%	?	?	?
Cc1ccc(C2CC3CCC(C2)N3Cc2ccccc2F)cc1 (stereo not given)	?	?	-9%	?	15µM*	i
C#CC1(O)CCC2C3CCC4=CC(=O)CCC4=C3C=CC21C (stereo not given)	2.6µM*	2.3µM*	11%	?	?	i
C[C@@H]1O[C@@H](O[C@@H]2C=C3CC[C@@H]4C(CC[C@]5(C)[C@@H](c6ccc(=O)oc6)CC[C@]45O)[C@@]3(C)CC2)[C@H](O)[C@H](O)[C@H]1O (stereo not given in full)	0.026µM*	?	-75%	0.018µM*	0.0046µM*	?
CC(=O)[C@H]1CC[C@H]2[C@@H]3CCC4=CC(=O)CC[C@]4(C)[C@H]3CC[C@]12C	5.8µM*!	13µM*!	?	?	?	?
CCCCC[C@@H]1CCCCC[C@H](O)C[C@@H](O)[C@@H](O)/C=C/C(=O)O1	?	i	0%	-9%	-14%	i
CCOc1cc(CNC2CCCC2)cc(Cl)c1OCc1ccc(F)cc1	i	i	22µM*	?	?	28µM*
c1cc2c(c(N3CCNCC3)c1)OCCO2	.	.	6%	.	.	i
C[C@@H]1CN([C@H](C)CO)C(=O)c2cc(/C=C/c3ccccc3)cnc2O[C@H]1CN(C)C(=O)NC1CCCCC1	?	i	-26%	-3%	-10%	?
O=C(c1c[nH]cc1-c1ccccc1)c1cccc2ccccc12	i	i	0%	23µM*	15µM*	i
O=C(CCl)Nc1sccc1C(=O)c1ccccc1	?	i	-32%	10µM*	?	?
